In PubChem BioAssay:
Active and inactive are the calls of the source.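 How the source made its calls: active means visual image review flags a hit and inhibition of aggregation exceeds 20%; inconclusive means visual hit but inhibition at or below 20%; inactive means no hit on visual image review.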

Assay: reduction of polyQ htt aggregates in cells – imaging, exon1htt(103Q)mCFP cells, high-content imaging, primary screen (AID 483);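 further: compound exposure lasted 3 days before fixation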;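 on nuclei count: percent of the per-plate median nuclei count of sample wells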
Details: exon1htt(103Q)mCFP cell line, aggregate imaging, at 2 µM; inhibition of aggregation: stronger effect = higher value; nuclei count: measured here: cell count, toxicity

Q: For `CC1=C(C(=O)OC(C)C)C(C2CC=CCC2)NC(=O)N1` (configuration not stated), which inhibition of aggregation is on record?
A: Its inhibition of aggregation is 17.1% (inactive).

Q: What about the nuclei count of the same molecule?
A: Its nuclei count is 93%.

Q: Which results are given for `O=C1NC(c2ccco2)Nc2ccccc21` (configuration not stated)?
A: inhibition of aggregation: -23.8% (inactive); nuclei count: 102%

Q: With `CCOC(=O)Cc1csc(NC(=O)CSc2nnc(-c3ccncc3)n2Cc2ccco2)n1` as the molecule, how does the nuclei count read?
A: The nuclei count was 97.6%.

Q: What about the inhibition of aggregation of the same molecule?
A: The inhibition of aggregation was 14.5% (inactive).

Q: For `CC1=C(C(=O)N2CCOCC2)C(c2ccsc2)C2=C(CCCC2=O)N1` (configuration not stated), which nuclei count is on record?
A: Its nuclei count is 99.6%.

Q: What about the inhibition of aggregation of the same molecule?
A: Its inhibition of aggregation is 2.7% (inactive).

Q: With `Cc1c(C(=O)NCc2ccoc2)oc2ccc3c(c12)C(=O)CC(C)(C)O3` as the molecule, how does the inhibition of aggregation read?
A: Its inhibition of aggregation is -2.1% (inactive).

Q: What about the nuclei count of the same molecule?
A: Its nuclei count is 78.2%.

Q: For `COc1ccc(C(O)Cn2c(=N)n(CCCN(C)C)c3ccccc32)cc1` (configuration not stated), which nuclei count is on record?
A: The nuclei count was 85.7%.

Q: What about the inhibition of aggregation of the same molecule?
A: Its inhibition of aggregation is -27.4% (inactive).

Q: Which inhibition of aggregation does the source give for `COc1ccccc1CC(=O)Nc1ccc(OC)c(OC)c1` here?
A: Its inhibition of aggregation is 17.1% (inactive).

Q: What about the nuclei count of the same molecule?
A: Its nuclei count is 102%.

Q: What does the source list for `CCc1nnc(NC(=O)c2ccc(S(=O)(=O)NCC(C)C)cc2)s1`?
A: nuclei count: 100%; inhibition of aggregation: -18.5% (inactive)

Q: For `CCOc1ccc(NC(=O)CN2CCN(CC(=O)c3ccc(OCC)cc3)CC2)cc1`, which nuclei count is on record?
A: Its nuclei count is 110%.

Q: What about the inhibition of aggregation of the same molecule?
A: Its inhibition of aggregation is -16% (inactive).

Q: For `COc1ccc(OC)c(C(=O)c2ccc(C(=O)O)cc2)c1`, which inhibition of aggregation is on record?
A: Its inhibition of aggregation is -5.3% (inactive).

Q: What about the nuclei count of the same molecule?
A: The nuclei count was 100%.

Q: With `COCCN(CC(=O)Nc1ccccc1C)S(=O)(=O)c1ccc(S(=O)(=O)N2CCCC2)cc1` as the molecule, how does the inhibition of aggregation read?
A: Its inhibition of aggregation is -6.7% (inactive).

Q: What about the nuclei count of the same molecule?
A: Its nuclei count is 103%.

Q: Which inhibition of aggregation does the source give for `Cc1ccc(C)c(N2CCN(CCCNC(=O)Cn3cc4c(n3)CCCCC4)CC2)c1` here?
A: The inhibition of aggregation was -55.1% (inactive).

Q: What about the nuclei count of the same molecule?
A: The nuclei count was 114%.

Q: Which inhibition of aggregation does the source give for `Nc1cccc2c1C(=O)N(c1ccccc1)C2=O` here?
A: Its inhibition of aggregation is -6% (inactive).

Q: What about the nuclei count of the same molecule?
A: Its nuclei count is 87.9%.

Q: Which inhibition of aggregation does the source give for `CC(C)COc1ccc(-c2nnn(CC(=O)N3CCCC3)n2)cc1` here?
A: Its inhibition of aggregation is -13.3% (inactive).

Q: And the nuclei count?
A: Its nuclei count is 106%.

Q: With `CCOc1cc(C2NC(=O)N(C)C(C)=C2C(=O)OC)cc(Br)c1O` (configuration not stated) as the molecule, how does the nuclei count read?
A: Its nuclei count is 110%.

Q: What about the inhibition of aggregation of the same molecule?
A: Its inhibition of aggregation is -9.6% (inactive).

Q: For `C/C(=C\C(=O)c1ccc(F)cc1)Nc1ccc(N2CCOCC2)cc1`, which nuclei count is on record?
A: The nuclei count was 86.5%.

Q: What about the inhibition of aggregation of the same molecule?
A: The inhibition of aggregation was 20.9% (inactive).

Q: Which inhibition of aggregation does the source give for `CCC(C)NC(=O)CS(=O)(=O)Cc1nc(-c2cccc(OC)c2)oc1C` (configuration not stated) here?
A: Its inhibition of aggregation is -7.7% (inactive).

Q: And the nuclei count?
A: The nuclei count was 99.2%.

Q: Which results are given for `COc1ccc(/C=N/n2cnnc2SCc2ccc(OC)cc2)cc1`?
A: nuclei count: 96.9%; inhibition of aggregation: 1.4% (inactive)

Q: Which inhibition of aggregation does the source give for `CCOc1ccc(C2CC(c3ccccc3C)n3nc(N)nc3N2)cc1` (configuration not stated) here?
A: Its inhibition of aggregation is 30.8% (inactive).

Q: And the nuclei count?
A: Its nuclei count is 91.1%.

Q: For `COc1ccccc1-c1nnc(SCC(=O)N2CC(C)CC(C)C2)o1` (configuration not stated), which inhibition of aggregation is on record?
A: Its inhibition of aggregation is -3.7% (inactive).

Q: And the nuclei count?
A: The nuclei count was 112%.

Q: For `Cc1ccnc(NC(=O)C2CCCN(S(=O)(=O)c3cnc[nH]3)C2)c1` (configuration not stated), which inhibition of aggregation is on record?
A: The inhibition of aggregation was 39.4% (active).

Q: What about the nuclei count of the same molecule?
A: The nuclei count was 84.3%.

Q: For `Cc1cc(C)c2cc3c(ccn3C3OC[C@H](O)[C@H](O)[C@H]3O)cc2n1` (some centres not stated), which nuclei count is on record?
A: Its nuclei count is 121%.

Q: And the inhibition of aggregation?
A: The inhibition of aggregation was -19.6% (inactive).

Q: Which inhibition of aggregation does the source give for `CC(=O)NCc1cccc(CNC(C)=O)n1` here?
A: Its inhibition of aggregation is -29% (inactive).

Q: And the nuclei count?
A: Its nuclei count is 109%.

Q: What does the source list for `Cc1ccc2[nH]c(=O)c(C(c3nnnn3CCc3ccccc3)N3CCOCC3)cc2c1` (configuration not stated)?
A: inhibition of aggregation: 1.1% (inactive); nuclei count: 99%

Q: Which results are given for `O=c1c2ccc(-c3nnc4n3-c3ccccc3SC4)cc2nc2n1CCCCC2`?
A: nuclei count: 111%; inhibition of aggregation: 9% (inactive)

Q: For `Cc1sc2nc(SCC(=O)NCCO)n(C)c(=O)c2c1C`, which nuclei count is on record?
A: The nuclei count was 109%.

Q: What about the inhibition of aggregation of the same molecule?
A: Its inhibition of aggregation is 12.1% (inactive).
